# From PubChem BioAssay
# Sampled rows, rich in hits. Any-hit rate of the full collection: about 6.9%.
# IL1B secr inh: qHTS for Inhibitors of Inflammasome Signaling: IL-1-beta AlphaLISA Primary Screen | THP-1 LPS/ATP IL-1B secretion, AlphaLISA, 16 h; active compounds read low | activity change, % at 57.5 µM | 360,000 compounds, 4.7% hits; in the data active means activity change below about -50%; inconclusive means mostly about -30% to -49%; further: on the % scale 0 is the no-effect control and ±100 the full control effect
#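 THP-1 cells pretreated 1 hr with compounds (up to 57.5 uM final), then stimulated with LPS (250 ng/mL final) plus ATP (1.25 mM final); secreted IL-1B measured by AlphaLISA after 16 hr, decreased signal indicating inhibition.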
# Vif-APOBEC3F blk: qHTS for Inhibitors of Vif-A3F Interactions: qHTS. 390,000 compounds, 0.2% hits. AID 602313, 2012. Potency, µM (top dose mostly 46.1 µM), for the others: top-dose activity, negative = active. HeLa A3F-eYFP + Vif (tagged APOBEC3F with the HIV-1 protein that degrades it), YFP fluorescence increase; further: potency means the concentration at half of the fitted maximal effect; % of control where 0% means no effect; nearly all actives have a fitted effect of over 65% in size
#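 Fluorescence increase (Ex 488/Em 500-530) after overnight compound treatment at 37 deg C flags inhibition of Vif-driven A3F-eYFP loss in stable HeLa A3F-eYFP/Vif cells seeded overnight beforehand.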
# Vif-A3G inh: qHTS for Inhibitors of Vif-A3G Interactions: qHTS; DNA dC->dU-editing enzyme APOBEC-3G (Homo sapiens), Q9HC16; HeLa A3G-eYFP + Vif (tagged APOBEC3G with the HIV-1 protein that degrades it), YFP fluorescence, overnight; Potency, µM (doses to about 46.1 µM), for inactives: at the highest dose activity, negative = active, hits mostly inhibitors; 410,000 compounds, 0.076% hits; further: potency means the concentration at half of the fitted maximal effect; on the % scale 0 is the no-effect control and ±100 the full control effect; nearly all actives have a fitted effect of over 60% in size
# Target sequence (Q9HC16 whole entry, looked up): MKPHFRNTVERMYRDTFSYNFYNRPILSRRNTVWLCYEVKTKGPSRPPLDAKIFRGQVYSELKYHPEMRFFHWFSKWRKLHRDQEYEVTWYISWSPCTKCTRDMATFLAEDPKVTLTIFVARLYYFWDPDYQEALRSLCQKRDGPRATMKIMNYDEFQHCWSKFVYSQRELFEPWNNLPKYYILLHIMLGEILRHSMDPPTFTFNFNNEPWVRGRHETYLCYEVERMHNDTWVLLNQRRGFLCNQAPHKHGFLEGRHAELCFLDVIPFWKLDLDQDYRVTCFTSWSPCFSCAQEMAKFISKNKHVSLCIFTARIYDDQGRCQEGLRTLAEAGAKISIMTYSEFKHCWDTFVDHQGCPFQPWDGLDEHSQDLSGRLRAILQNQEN
#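 HeLa cells stably expressing Vif and C-terminally eYFP-tagged A3G, seeded overnight at 37 deg C, then exposed to compound by pintool overnight at 37 deg C. Rise in yellow fluorescence (Ex 488/Em 500-530, Acumen) marks blocked Vif-driven A3G degradation.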
# SW480 rereplic: A quantitative high throughput screen for small molecules that induce DNA re-replication in SW480 colon adenocarcinoma cells. SW480 DNA re-replication, Hoechst DNA content imaging, 48 h. 340,000 compounds, 1.8% hits. AID 624297, 2012. Potency, µM (doses to about 46.1 µM), for the others: at the highest dose re-replication activation, most hits filed as activators; further: potency means the concentration at half of the fitted maximal effect; % of control where 0% means no effect; nearly all actives have a fitted effect of over 55% in size
#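 Image-based read-out: total Hoechst fluorescence of nuclei (405 nm excitation, 500-530 nm emission), with hits raising the fraction of high-intensity nuclei. SW480 colon cells incubated 48 hr with compounds at 37 C.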
# MCF10A rerep: A quantitative high throughput screen for small molecules that induce DNA re-replication in MCF 10a normal breast cells | MCF 10A DNA re-replication, Hoechst nuclear intensity, 48 h | Potency, µM (highest dose often 46.1 µM), without a hit: at the highest dose activity, positive = re-replication, usual class: activators | 350,000 compounds, 2.9% hits | AID 624296, 2012; further: potency means the concentration at half of the fitted maximal effect; % of control where 0% means no effect; nearly all actives have a fitted effect of over 50% in size
# Giardia kill: Small Molecules that selectively kill Giardia lamblia: qHTS. Giardia lamblia trophozoite viability. activity change, % at 7.66 µM, hits read low. 340,000 compounds, 0.15% hits. AID 540267, 2011; in the data active means activity change below about -80%; inconclusive means between about -30% and that limit;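 further: parasites exposed to compound for two days anaerobically before the ATP read; on the % scale 0 is the no-effect control and ±100 the full control effect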
#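 ATP-content bioluminescence gauges trophozoite survival. Cells (100/well) receive compound and incubate anaerobically for 48 hrs at 37 deg C; detection reagent follows for 15-30 min at room temperature.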
# The depositor's hits bear a star; u = inconclusive; x = no result shown; ! = repeats disagree. Unless noted, the call rests on the fitted dose curve; in most records, active means well fitted curve in the direction sought with a large enough effect; inconclusive means small, poorly fitted or top-dose-only effect, or another doubt; inactive means no such curve, though single readings can be large; an effect the other way counts as inactive or inconclusive.
SMILES,IL1B secr inh,Vif-APOBEC3F blk,Vif-A3G inh,SW480 rereplic,MCF10A rerep,Giardia kill
Nc1ccc2nc(-c3ccccc3)cnc2c1,-4,u,-28%,u,u,-29
CCOC(=O)c1ccc(NC(=O)C(C)N(c2ccc(OCC)cc2)S(C)(=O)=O)cc1 (stereo not given),x,1%,-1%,x,x,x
c1cnc2ccc(C(c3nnnn3C3CCCC3)N3CCN(c4nc5ccccc5s4)CC3)cc2c1 (stereo not given),-53*,0%,-1%,-2%,4%,9
COC(=O)N/N=C\c1ccccc1OC/C=C/c1ccccc1,-65*,1%,u,16µM*,u,17
CCc1cc2c(cc3c(=O)n(CC(=O)N4CCCCC4)ncn32)s1,x,-1%,0%,x,x,x
Cc1ccc(C2C(C#N)=C(N)Oc3cc(N)ccc32)cc1 (stereo not given),-12,-13%,u,6%,u,5
Cc1nc(SCC(=O)NCc2ccco2)c2c3c(sc2n1)CCCC3,-9,-7%,-26%,1%,u,2
CN1CCc2nc3sc(C(=O)NCc4ccccc4)c(N)c3cc2C1,-8,1%,-11%,-1%,18µM*,-4
Cc1ccc(SCC(=O)N(C)CC(=O)Nc2cccc(F)c2)c(C)c1,-53*,5%,1%,u,4%,0
O=C(NC1=NCCS1)c1cc(-c2ccc(-c3ccccc3)cc2)nc2ccccc12,-11,-2%,-3%,-8%,20%,-6
O=c1[nH]c(NCCO)c(N=Cc2ccccc2)c(=O)[nH]1,12,0%,-7%,2.3µM*,u,1
CCC(=O)Nc1nc(C)c(-c2csc(Nc3ccccn3)n2)s1,-96*,-20%,-11%,-16%,3%,-5
CCOC(=O)C1=C(CNCc2ccccc2)NC(=O)NC1c1ccc(C)cc1 (stereo not given),x,5%,-9%,x,x,x
O=C1C=C(Nc2ccc(Cl)cc2Cl)CC(c2ccco2)C1 (stereo not given),-2,-14%,u,16µM*,u,13
Cc1ccc(CNC(=O)c2cc(=O)c3cc(C)cc(C)c3o2)cc1,x,-1%,5%,x,x,x
COC(=O)c1ccc(NCc2c(O)ccc(O)c2Br)cc1Cl,-119*,1%,u,u,u,14
CCOc1ccc(-n2c(-c3ccc(Br)cc3)cc3c2CC(C)(C)CC3=O)cc1,x,-3%,2%,x,x,x
COc1ccccc1C(=O)NC1=NC(c2ccc(Br)cc2)CC(=O)N1 (stereo not given),x,-1%,0%,x,x,x
O=S(=O)(NCC(c1cccs1)S(=O)(=O)c1ccccc1)c1ccc(F)cc1 (stereo not given),x,2%,1%,x,x,x
Cc1cccc2c(=O)cc(CSc3ccccc3NC(=O)C(C)(C)C)[nH]c12,x,-1%,0%,x,x,x
Cc1ccc(-c2nn(-c3ccccc3)cc2/C=C2\SC(=S)N(CC(=O)O)C2=O)cc1,0,9%,4%,-27%,13%,9
CC(C)(C)OC(=O)N1CCC(c2c(C(=O)NC3CCN(Cc4ccccc4)CC3)cnn2-c2ccc(F)cc2F)CC1,x,-2%,3%,x,x,x
CC(C)C(NC(=O)c1cccs1)C(=O)NC1CCCCC1 (stereo not given),-15,-9%,2%,-6%,-23%,10
COc1ccc(OC)c(Nc2nc(N)nc(CCl)n2)c1,-102*,0%,-24%,2.6µM*,29µM*,6
N=c1c2ccccc2nc2n1CCCCCCCCCCC2,-87*,6%,-1%,6%,u,6
O=c1[nH]c(Sc2ccc([N+](=O)[O-])cc2[N+](=O)[O-])nc2ccccc12,-23,-3%,-19%,u,6.5µM*,-21
